Laboratory results as given in PubChem BioAssay (NCATS).
Inconclusive results are not listed. Calls of active or inactive are those of the source. Calls follow the shape of the dose curve; as a rule, active = well fitted inhibition curve with a large enough effect; inconclusive = small, poorly fitted or top-dose-only effect; inactive = flat fitted curve, though single readings scatter.

Experiments:
[1] = target: Glutathione peroxidase 1 (Homo sapiens) (UniProt P07203); experiment: Primary qHTS Assay for Inhibitors of Recombinant Selenoprotein Glutathione Peroxidase 1 (GPX1) (AID 1845191); also: nearly all actives have a fitted effect of over 65% in size
Sequence of Glutathione peroxidase 1 (Homo sapiens) (P07203 whole entry, looked up): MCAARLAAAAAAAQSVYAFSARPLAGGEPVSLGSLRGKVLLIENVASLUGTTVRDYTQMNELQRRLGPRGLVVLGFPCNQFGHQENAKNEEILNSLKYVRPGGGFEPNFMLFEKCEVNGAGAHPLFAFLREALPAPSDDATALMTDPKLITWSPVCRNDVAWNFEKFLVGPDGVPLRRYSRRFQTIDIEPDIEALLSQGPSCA
Method in brief: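 Recombinant GPX1 (10 nM final) was preincubated with compound for 30 min at room temperature, then reacted with 1 mM GSH, 0.5 mM CHP, 0.5 mM NADPH and 100 nM glutathione reductase; NADPH fluorescence (340/450 nm) was read at 0 and 15 min.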

[2] = target: Phospholipid hydroperoxide glutathione peroxidase GPX4 (Homo sapiens) (UniProt P36969); experiment: Primary qHTS Assay for Inhibitors of Recombinant Selenoprotein Glutathione Peroxidase 4 (GPX4) (AID 1845192); also: series mostly up to about 50 µM; nearly all actives have a fitted effect of over 65% in size
Sequence of Phospholipid hydroperoxide glutathione peroxidase GPX4 (Homo sapiens) (P36969 whole entry, looked up): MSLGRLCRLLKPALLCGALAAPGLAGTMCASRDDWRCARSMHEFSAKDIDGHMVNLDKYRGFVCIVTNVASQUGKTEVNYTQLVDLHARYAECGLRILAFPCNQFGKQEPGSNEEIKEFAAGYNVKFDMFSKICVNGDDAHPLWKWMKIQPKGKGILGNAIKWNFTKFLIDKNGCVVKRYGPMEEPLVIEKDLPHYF
Method in brief: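 GR-coupled readout: 100 nM GR, 1 mM GSH, 0.5 mM NADPH; NADPH fluorescence (ex 340/em 450 nm) read at t=0 and after 15 min RT. GPX4 200 nM, preincubated 30 min with compound; substrate 0.5 mM CHP.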

[3] = target: Luciferin 4-monooxygenase (Photinus pyralis) (UniProt P08659); experiment: Primary firefly luciferase (FLuc) qHTS assay for identification of artifact compounds. (AID 1845220); also: nearly all actives have a fitted effect of over 60% in size
Method in brief: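 qHTS, 15 min compound preincubation with substrate (10 uM luciferin, 10 uM ATP) at RT, then 10 nM FLuc; 5 min; luminescence; % inhibition vs no-enzyme/DMSO controls, 4-parameter Hill fit.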

Measured: Potency

NC(N)=NCCC[C@H](NC(=O)c1sccc1NS(=O)(=O)c1cccc2nsnc12)C(=O)O
inactive: all assays above

COc1cc(O)cc(O[C@@H]2O[C@H](CO)[C@@H](O[C@@H]3OC[C@](O)(CO)[C@H]3O)[C@H](O)[C@H]2O)c1OC
inactive: all assays above

C[C@H]1CC(=O)C2=C(C1)C(O)C(O)[C@@]1(O)[C@H]2C(=O)c2cccc(O)c2[C@@H]1O (some centres undefined)
inactive: all assays above

COc1ccc2c(c1)N1C(=O)C[C@@]34C=CC[N@+]5([O-])CC[C@H]2[C@H](CC3)[C@@]145
inactive: all assays above

C=C1CCC2C(C)(C)CC(=O)CC2(C)C1CCC(C)CCO (centres undefined)
inactive: all assays above

Cc1occc1C(=O)n1ccnc1
inactive: all assays above

COC(=O)c1ccc(OC)cc1O[C@@H]1O[C@H](CO[C@@H]2OC[C@@H](O)[C@H](O)[C@H]2O)[C@@H](O)[C@H](O)[C@H]1O
inactive: all assays above

CCC(C)C(=O)O[C@H]1[C@@H](O[C@H]2O[C@H](CO)[C@@H](O)[C@H](O)[C@H]2O)O[C@H](CO)[C@@H](O)[C@@H]1O (some centres undefined)
inactive: all assays above

CC1CC=C2C1CC1(O)C(=O)CC2(C)C1(C)CO (centres undefined)
inactive: all assays above

CC(=O)c1ccc(O[C@@H]2OC[C@@H](O)[C@H](O)[C@H]2O[C@]2(CO)O[C@H](CO)[C@@H](O)[C@@H]2O)c(O)c1
inactive: all assays above

C/C(=C\CCC(C)(C)O)CCO[C@@H]1O[C@H](CO[C@@H]2O[C@@H](C)[C@H](O)[C@@H](O)[C@H]2O)[C@@H](O)[C@H](O)[C@H]1O
inactive: all assays above

O=C(Cc1ccccc1)OC[C@H]1O[C@H](O[C@H]2O[C@H](CO)[C@@H](O)[C@H](O)[C@H]2O)[C@H](O)[C@@H](O)[C@@H]1O
inactive: all assays above

CC(=O)OC1C(C)C2C(OC3OC(CO)C(O)C(O)C3O)OC=C(C(=O)O)C2C1OC(=O)c1ccccc1 (centres undefined)
inactive: all assays above

C=C(C(=O)O)[C@@H]1CC[C@@]2(C)CC[C@@H](O)C(=C)C2C1 (some centres undefined)
inactive: all assays above

CC1=CC(=O)C(=C(C)C)CC2C(C)(O)CCC12O (centres undefined)
inactive: all assays above

O=C(/C=C/c1ccc(O)cc1)OC[C@H]1O[C@H](O[C@@]2(CO)O[C@@H](CO)[C@H](O)[C@H]2O)[C@H](O)[C@@H](O)[C@@H]1O
inactive: all assays above

C/C=C(\C)C(=O)OC[C@H]1O[C@H](O[C@H]2O[C@H](CO)[C@@H](O)[C@H](O)[C@H]2O[C@@H]2O[C@H](CO)[C@@H](O)[C@H](O)[C@H]2O)[C@H](O[C@@H]2O[C@H](CO)[C@@H](O)[C@H](O)[C@H]2O)[C@@H](O)[C@@H]1O
inactive: all assays above

O=C(C[C@@H]1C(C(=O)O)=CO[C@@H](O[C@@H]2O[C@H](CO)[C@@H](O)[C@H](O)[C@H]2O)/C1=C\CO)OCCc1ccc(O)cc1
inactive: all assays above

CC1(C)CCC2(C(=O)O)CCC3(C)C(=CCC4C5(C)CCC(O)C(C)(CO)C5C(O)CC43C)C2C1 (centres undefined)
inactive: all assays above

CC(=O)c1c(C)cccc1O[C@@H]1O[C@H](CO)[C@@H](O)[C@H](O)[C@H]1O
inactive: all assays above

C[C@@H]1C(=O)O[C@H]2[C@H]1CC[C@@]1(C)C(=O)C=C[C@@](C)(O)[C@H]21
inactive: all assays above

C=C1CC23CC1CCC2C12OC(=O)C(C)(C(O)CC1O)C2C3C(=O)O (centres undefined)
inactive: all assays above

CN(C)c1ccc(C2O[C@@H](c3ccccc3)C[C@H](c3ccccc3)O2)cc1 (some centres undefined)
inactive: all assays above

CC1=C2C3OC(=O)C(C)C3(O)CCC2(C)CCC1 (centres undefined)
inactive: all assays above

COC(=O)c1[nH]c(=O)c2ccccc2c1-c1ccc[nH]1
inactive: all assays above

O=C(Nc1cc(-c2ccccc2)nn1-c1ccccc1F)c1ccc([N+](=O)[O-])cc1
inactive: all assays above

C=CCc1cc(OC)c(OC(C)C(O)c2ccc(O)c(OC)c2)c(OC)c1 (centres undefined)
inactive: all assays above

COc1ccc(O[C@@H]2O[C@H](CO)[C@@H](O)[C@H](O)[C@H]2O)cc1OC
inactive: all assays above
